Experimental data reported in the supplement of paper PMC11732987, “Enantioselective OTUD7B fragment discovery through chemoproteomics screening and high-throughput optimisation” (Communications Chemistry, 2025).
Unmarked numbers belong to inactive results.

Experiments:
Experiment in all cases: log2 ratio of Biotin-Ahx-Ub-VS probe labelling (fragment/DMSO); higher = less target engagement (more negative = stronger competition), active = hit call of the paper (q ≤ 0.05, log2 ratio ≤ -1)
Conditions in all cases: compound concentration: 200 uM; treatment time: 3 h
USP16 = USP16 (UniProt Q9Y5T5)
Chain of USP16 (Q9Y5T5 whole entry, looked up, the tested form may be a part): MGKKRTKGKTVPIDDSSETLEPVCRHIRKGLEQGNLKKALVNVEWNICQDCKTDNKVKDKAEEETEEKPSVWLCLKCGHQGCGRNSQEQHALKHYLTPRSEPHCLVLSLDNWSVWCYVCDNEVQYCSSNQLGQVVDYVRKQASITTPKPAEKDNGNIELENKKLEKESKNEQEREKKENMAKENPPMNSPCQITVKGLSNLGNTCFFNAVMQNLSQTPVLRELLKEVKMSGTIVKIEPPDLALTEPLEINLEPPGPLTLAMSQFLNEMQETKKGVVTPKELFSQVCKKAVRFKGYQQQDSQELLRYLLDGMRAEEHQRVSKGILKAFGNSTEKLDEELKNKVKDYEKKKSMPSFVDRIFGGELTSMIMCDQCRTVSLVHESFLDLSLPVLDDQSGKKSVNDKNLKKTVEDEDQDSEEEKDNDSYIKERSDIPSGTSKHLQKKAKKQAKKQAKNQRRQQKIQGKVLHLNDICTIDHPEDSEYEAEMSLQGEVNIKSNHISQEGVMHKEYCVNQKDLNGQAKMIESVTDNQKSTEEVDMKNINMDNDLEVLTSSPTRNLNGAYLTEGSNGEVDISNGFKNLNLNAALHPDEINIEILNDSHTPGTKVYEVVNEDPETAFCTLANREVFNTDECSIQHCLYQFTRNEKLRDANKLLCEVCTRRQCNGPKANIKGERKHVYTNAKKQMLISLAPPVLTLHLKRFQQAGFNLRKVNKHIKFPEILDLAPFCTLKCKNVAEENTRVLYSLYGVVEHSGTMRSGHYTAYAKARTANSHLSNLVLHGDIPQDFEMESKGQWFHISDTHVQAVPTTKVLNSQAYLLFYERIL
In short: (§1)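 HEK293T lysate, 495 µg per sample in Tris/CHAPS/IGEPAL buffer with protease inhibitors, was treated in triplicate with fragment at 200 µM or vehicle for 3 h and then with Biotin-Ahx-Ub-VS at 0.5 µM final for 1 h. Labelled DUBs were NeutrAvidin-enriched, digested with LysC and trypsin, and run by diaPASEF LC-MS/MS. Spectronaut label-free quantities were global-median-normalised, and values are average log2 fragment/vehicle ratios by unpaired t-test on proteins with ≥2 unique peptides.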

USP19 = molecular target: T1, USP19 (UniProt O94966)
T1 sequence (whole entry): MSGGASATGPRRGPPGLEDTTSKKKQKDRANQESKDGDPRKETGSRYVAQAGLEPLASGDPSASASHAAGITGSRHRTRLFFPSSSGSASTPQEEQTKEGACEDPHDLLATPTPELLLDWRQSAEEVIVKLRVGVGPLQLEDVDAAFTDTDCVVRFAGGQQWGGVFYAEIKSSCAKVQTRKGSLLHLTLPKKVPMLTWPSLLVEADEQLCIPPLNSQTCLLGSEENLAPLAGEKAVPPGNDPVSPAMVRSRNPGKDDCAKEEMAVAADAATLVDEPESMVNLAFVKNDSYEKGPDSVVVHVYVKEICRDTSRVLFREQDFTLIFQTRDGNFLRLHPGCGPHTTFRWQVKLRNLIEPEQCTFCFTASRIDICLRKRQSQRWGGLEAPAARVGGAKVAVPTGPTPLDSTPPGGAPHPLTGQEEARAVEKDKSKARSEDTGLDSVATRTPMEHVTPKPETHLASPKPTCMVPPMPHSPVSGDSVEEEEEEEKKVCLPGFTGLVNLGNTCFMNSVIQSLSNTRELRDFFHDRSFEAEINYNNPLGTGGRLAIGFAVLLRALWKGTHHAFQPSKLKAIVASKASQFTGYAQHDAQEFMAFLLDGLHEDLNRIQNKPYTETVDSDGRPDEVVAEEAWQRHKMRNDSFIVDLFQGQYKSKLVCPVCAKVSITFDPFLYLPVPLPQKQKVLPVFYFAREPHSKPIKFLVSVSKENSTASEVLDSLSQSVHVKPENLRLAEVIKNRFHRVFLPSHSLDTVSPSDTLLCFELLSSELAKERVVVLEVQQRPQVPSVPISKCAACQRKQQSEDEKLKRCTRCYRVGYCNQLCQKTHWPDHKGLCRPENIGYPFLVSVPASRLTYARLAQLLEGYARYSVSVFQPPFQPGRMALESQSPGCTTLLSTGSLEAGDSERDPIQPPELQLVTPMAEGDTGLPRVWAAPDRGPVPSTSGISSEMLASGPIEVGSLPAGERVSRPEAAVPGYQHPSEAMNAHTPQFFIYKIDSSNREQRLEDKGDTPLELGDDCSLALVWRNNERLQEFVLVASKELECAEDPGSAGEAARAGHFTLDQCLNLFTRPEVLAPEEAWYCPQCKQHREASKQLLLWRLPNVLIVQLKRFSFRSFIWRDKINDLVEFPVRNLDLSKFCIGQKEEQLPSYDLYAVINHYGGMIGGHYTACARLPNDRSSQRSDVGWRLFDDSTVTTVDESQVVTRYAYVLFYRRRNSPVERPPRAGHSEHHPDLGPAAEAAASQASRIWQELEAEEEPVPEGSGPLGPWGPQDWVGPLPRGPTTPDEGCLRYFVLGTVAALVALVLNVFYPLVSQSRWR
In short: as §1

USP24 = USP24 (UniProt Q9UPU5)
Chain of USP24 (Q9UPU5 whole entry): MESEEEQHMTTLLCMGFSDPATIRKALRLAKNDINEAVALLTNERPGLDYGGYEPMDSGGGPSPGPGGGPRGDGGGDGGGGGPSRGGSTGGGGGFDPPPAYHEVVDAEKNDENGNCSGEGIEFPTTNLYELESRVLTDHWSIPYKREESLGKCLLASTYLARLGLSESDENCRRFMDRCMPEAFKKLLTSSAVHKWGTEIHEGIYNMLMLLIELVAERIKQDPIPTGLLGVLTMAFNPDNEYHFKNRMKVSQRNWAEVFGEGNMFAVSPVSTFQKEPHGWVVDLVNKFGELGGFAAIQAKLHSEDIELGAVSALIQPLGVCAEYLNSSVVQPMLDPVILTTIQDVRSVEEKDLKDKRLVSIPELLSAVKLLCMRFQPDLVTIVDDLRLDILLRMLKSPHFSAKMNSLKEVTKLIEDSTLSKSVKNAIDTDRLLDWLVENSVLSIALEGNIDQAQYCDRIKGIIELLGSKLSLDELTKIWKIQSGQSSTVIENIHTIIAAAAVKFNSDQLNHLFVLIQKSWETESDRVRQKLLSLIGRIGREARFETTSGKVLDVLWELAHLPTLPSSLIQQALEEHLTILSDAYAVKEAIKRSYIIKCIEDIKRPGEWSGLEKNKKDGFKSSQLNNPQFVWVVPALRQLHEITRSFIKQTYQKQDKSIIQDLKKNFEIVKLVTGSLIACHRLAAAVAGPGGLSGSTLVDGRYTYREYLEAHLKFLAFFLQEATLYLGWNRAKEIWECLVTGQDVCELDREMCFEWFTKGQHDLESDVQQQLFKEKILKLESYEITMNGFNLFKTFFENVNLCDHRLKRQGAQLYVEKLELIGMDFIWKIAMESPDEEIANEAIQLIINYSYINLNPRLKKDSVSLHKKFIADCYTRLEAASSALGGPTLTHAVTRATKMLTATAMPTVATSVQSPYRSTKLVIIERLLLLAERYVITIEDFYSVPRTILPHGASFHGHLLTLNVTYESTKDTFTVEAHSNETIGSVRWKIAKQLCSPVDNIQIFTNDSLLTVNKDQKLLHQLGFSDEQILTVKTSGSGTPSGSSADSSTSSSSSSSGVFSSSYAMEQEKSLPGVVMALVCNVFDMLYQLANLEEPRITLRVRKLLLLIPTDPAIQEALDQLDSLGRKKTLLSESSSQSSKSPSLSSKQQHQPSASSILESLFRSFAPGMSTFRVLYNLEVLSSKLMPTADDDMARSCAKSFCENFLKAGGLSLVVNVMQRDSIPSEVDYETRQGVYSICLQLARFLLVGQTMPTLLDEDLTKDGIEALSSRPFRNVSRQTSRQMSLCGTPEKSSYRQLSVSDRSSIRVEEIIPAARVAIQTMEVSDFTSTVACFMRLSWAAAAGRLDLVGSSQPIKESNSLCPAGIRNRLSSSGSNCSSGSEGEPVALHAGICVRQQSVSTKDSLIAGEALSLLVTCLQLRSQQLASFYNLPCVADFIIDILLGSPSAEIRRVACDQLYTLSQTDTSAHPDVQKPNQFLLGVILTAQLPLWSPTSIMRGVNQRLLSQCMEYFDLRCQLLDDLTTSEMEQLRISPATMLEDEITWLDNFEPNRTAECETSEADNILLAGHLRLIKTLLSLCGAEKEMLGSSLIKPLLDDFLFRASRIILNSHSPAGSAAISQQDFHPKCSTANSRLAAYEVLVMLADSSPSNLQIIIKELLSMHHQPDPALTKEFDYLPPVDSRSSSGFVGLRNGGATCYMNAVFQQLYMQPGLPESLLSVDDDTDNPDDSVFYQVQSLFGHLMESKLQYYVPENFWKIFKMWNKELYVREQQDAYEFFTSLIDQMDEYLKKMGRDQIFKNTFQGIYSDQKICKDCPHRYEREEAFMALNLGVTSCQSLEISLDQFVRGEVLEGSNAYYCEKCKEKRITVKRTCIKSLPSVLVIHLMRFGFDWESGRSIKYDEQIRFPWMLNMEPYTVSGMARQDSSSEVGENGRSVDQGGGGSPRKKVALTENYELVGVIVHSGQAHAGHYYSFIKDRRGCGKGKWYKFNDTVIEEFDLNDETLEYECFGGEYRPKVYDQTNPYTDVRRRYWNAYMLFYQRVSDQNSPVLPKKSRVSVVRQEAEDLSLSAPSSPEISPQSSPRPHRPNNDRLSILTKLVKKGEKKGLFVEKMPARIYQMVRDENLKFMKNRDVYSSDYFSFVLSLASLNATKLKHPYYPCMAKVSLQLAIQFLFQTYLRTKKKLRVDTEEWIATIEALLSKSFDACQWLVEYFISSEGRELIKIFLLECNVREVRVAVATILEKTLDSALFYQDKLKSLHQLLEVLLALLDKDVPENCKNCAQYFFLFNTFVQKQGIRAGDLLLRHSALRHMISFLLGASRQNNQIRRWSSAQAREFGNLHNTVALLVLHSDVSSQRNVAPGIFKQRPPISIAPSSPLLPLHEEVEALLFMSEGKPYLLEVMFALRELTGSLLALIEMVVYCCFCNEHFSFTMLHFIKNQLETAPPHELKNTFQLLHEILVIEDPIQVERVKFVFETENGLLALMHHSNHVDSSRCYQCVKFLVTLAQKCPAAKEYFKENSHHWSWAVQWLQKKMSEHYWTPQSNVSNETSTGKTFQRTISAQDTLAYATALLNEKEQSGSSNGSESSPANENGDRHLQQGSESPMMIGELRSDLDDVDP
In short: as §1

USP25 = molecular target: T2, USP25 (UniProt Q9UHP3)
T2 sequence (whole entry): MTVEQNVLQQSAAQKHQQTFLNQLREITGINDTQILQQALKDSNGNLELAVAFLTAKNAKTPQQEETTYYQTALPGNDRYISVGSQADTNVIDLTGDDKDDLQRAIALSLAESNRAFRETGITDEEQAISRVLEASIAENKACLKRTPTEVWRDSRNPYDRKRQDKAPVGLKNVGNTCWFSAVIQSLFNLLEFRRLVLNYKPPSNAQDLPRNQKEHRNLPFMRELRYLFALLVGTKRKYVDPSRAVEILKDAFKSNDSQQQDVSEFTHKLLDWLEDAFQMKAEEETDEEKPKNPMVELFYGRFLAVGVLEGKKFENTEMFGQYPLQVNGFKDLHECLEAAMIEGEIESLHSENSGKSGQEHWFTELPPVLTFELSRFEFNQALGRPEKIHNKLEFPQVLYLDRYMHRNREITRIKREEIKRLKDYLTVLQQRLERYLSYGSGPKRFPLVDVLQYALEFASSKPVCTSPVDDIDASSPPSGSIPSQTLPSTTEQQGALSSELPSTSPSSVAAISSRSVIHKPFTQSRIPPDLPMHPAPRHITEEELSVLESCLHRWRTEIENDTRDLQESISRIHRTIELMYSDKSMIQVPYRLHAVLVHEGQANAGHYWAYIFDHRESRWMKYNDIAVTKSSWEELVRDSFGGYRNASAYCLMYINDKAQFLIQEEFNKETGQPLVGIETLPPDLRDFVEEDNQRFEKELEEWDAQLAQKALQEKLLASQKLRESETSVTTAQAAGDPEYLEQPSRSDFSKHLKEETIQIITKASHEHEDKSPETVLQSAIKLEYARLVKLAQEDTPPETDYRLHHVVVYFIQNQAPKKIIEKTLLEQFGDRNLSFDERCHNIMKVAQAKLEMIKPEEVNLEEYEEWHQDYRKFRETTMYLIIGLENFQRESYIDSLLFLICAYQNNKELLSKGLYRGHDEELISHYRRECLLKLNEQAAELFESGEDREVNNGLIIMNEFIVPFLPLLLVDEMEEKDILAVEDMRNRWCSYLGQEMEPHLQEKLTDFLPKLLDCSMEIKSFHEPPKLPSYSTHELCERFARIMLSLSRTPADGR
In short: as §1

USP28 = molecular target: T3, USP28 (UniProt Q96RU2)
T3 sequence (whole entry): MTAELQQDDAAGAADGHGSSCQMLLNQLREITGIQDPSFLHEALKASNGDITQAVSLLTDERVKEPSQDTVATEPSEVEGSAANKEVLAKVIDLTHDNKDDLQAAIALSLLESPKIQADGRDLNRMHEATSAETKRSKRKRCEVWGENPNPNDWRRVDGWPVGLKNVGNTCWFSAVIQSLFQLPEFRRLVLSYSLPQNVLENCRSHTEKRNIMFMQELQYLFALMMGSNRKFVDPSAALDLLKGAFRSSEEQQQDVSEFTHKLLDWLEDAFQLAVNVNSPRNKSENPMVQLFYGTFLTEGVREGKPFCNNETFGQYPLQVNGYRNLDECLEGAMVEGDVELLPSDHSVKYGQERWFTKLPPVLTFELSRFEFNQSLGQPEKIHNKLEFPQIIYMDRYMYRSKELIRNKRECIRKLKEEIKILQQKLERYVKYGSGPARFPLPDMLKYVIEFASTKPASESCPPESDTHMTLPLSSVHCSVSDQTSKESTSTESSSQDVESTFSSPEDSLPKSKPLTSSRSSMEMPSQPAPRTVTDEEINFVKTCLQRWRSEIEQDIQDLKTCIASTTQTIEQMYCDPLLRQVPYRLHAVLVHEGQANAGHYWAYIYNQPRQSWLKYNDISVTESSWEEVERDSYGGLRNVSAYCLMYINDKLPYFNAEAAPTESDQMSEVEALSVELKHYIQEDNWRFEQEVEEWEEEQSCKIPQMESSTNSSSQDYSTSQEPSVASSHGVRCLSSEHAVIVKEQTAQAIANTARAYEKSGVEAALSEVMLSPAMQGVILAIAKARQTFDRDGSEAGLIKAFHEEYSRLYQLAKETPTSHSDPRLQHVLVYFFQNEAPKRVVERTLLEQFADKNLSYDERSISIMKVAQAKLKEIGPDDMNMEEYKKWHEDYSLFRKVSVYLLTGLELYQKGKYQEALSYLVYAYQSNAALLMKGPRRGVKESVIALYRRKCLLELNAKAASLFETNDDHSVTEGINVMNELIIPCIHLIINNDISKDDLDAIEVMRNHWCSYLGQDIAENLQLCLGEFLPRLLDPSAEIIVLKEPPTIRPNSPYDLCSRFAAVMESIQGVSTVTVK
In short: as §1

Cc1n[nH]c2c1CN(C(=O)CCl)CC2
log2 ratio of Biotin-Ahx-Ub-VS probe labelling (USP16): -0.207 | log2 ratio of Biotin-Ahx-Ub-VS probe labelling (USP19): -1.23 (active) | log2 ratio of Biotin-Ahx-Ub-VS probe labelling (USP24): -1.26 (active) | log2 ratio of Biotin-Ahx-Ub-VS probe labelling (USP25): -0.783 | log2 ratio of Biotin-Ahx-Ub-VS probe labelling (USP28): -1.29 (active)
